Test [1] deals with Myc proto-oncogene protein (Homo sapiens) (UniProt P01106). Kind of test: ATG_Myc_CIS: Attagene CIS-FACTORIAL HepG2 Assay for human Myelocytomatosis (Myc) Proto-Oncogene Transcription Factor (AID 2282990). As to conditions: HepG2, Attagene cis-reporter transcription factor activity; actives raise or lower the signal. Put shortly: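 Read-out: fluorescent reporter mRNA fragments resolved by capillary electrophoresis after RT-PCR. Human HepG2 liver cells carried transfected cis-element reporter units and were dosed for 24 h. Gain or loss of signal fitted relative to DMSO baseline.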
Myc proto-oncogene protein (Homo sapiens), sequence (P01106 whole entry, looked up, the tested form may be a part): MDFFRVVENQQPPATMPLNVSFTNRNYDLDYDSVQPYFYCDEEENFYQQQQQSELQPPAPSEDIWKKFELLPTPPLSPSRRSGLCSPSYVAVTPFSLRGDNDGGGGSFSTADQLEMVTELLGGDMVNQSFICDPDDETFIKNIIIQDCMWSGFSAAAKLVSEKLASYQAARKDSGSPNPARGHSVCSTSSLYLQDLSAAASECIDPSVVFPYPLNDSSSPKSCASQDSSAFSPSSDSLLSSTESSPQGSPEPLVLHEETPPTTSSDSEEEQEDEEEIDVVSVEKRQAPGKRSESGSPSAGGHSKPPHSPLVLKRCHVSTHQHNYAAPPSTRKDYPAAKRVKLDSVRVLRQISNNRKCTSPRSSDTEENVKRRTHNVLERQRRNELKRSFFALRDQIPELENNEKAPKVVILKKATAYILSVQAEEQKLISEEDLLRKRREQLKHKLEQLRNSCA

Test [2] can be described thus: ATG_NF_kB_CIS: Attagene CIS-FACTORIAL HepG2 Assay for human Nuclear Factor Kappa B (NF-kB) (AID 2282991). Particulars: HepG2 Attagene cis-factorial NF-kB reporter mRNA; actives raise or lower the signal. Put shortly: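 Endogenous transcription factor activity in HepG2 was captured via cis-regulated reporter constructs; after 24 h dosing, reporter mRNA was reverse-transcribed, amplified, fluorescently labelled and sized by capillary electrophoresis, with activity fitted bidirectionally relative to DMSO.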

A short description of test [3]: ATG_NRF2_ARE_CIS: Attagene CIS-FACTORIAL HepG2 Assay for human Nuclear Factor Erythroid 2 Related Factor 2 (NFR2) response to Antioxidant Response Elements (ARE) (AID 2282992).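 On AC50: reporter mRNA level measured by RT-PCR and capillary electrophoresis fluorescence.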 Particulars: HepG2 Attagene ARE/NRF2 reporter, transcription factor activity; actives raise or lower the signal. Put shortly:
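Fluorescence intensity of reporter-specific cDNA fragments, separated by capillary electrophoresis, reflects mRNA induction in transfected HepG2 cells at 24 h. Activity is fitted bidirectionally, DMSO serving as baseline.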

A short description of test [4]: ATG_Oct_MLP_CIS: Attagene CIS-FACTORIAL HepG2 Assay for human Octamer-Binding Transcription Factor (Oct) (AID 2282993). Particulars: HepG2 Attagene cis-factorial Oct reporter, mRNA; actives raise or lower the signal. Put shortly: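 Read-out: reporter mRNA via RT-PCR plus capillary electrophoresis of 6-FAM-labelled fragments. Transiently transfected HepG2, 24 h exposure, endogenous TF activity on cis elements. Gain or loss of signal fitted relative to DMSO.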

The target of test [5] is Cellular tumor antigen p53 (Homo sapiens) (UniProt P04637). Kind of test: ATG_p53_CIS: Attagene CIS-FACTORIAL HepG2 Assay for human p53 Transcription Factor (AID 2282994). Particulars: HepG2 p53 cis-element reporter, Attagene mRNA; actives raise or lower the signal. An outline of the steps: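 Transiently transfected HepG2 (multiple cis reporter transcription units); exposure 24 h; reporter RNA via RT-PCR, 6-FAM extension, 2 h HpaI digest at 37 C, CE detection; DMSO baseline.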
Cellular tumor antigen p53 (Homo sapiens), sequence (P04637 whole entry, looked up): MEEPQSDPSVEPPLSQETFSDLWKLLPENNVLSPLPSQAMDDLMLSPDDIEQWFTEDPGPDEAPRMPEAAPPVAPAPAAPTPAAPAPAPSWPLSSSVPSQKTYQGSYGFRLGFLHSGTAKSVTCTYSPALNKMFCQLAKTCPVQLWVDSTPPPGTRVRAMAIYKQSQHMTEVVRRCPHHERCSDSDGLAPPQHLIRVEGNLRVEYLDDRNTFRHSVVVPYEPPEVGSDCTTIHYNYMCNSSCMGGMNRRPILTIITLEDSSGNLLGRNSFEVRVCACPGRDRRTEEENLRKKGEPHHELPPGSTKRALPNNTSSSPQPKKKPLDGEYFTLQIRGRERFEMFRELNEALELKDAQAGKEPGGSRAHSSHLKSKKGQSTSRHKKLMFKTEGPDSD

Test [6] in a line: BSK_3C_TissueFactor: BioMAP Diversity Plus: 3C Assay for Tissue Factor Biomarker Activity (AID 2282997). Particulars: BioMAP 3C HUVEC, tissue factor biomarker readout; actives raise or lower the signal. An outline of the steps: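 Cells used were primary human umbilical vein endothelial cells. They were dosed with chemical, and after 24 h Tissue Factor was quantified by ELISA. Curves were fitted bidirectionally with DMSO as baseline.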

The nature of test [7]: BSK_3C_uPAR: BioMAP Diversity Plus: 3C Assay for Urokinase-type plasminogen activator receptor (uPAR) Biomarker Activity (AID 2282998). As to conditions: BioMAP 3C HUVEC, uPAR biomarker ELISA; actives raise or lower the signal. An outline of the steps: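 HUVEC primary cells; 24 h post-dose; uPAR by ELISA; gain or loss of signal fitted bidirectionally vs DMSO baseline.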
Test [8] can be described thus: BSK_3C_VCAM1: BioMAP Diversity Plus: 3C Assay for Vascular cell adhesion molecule 1 (VCAM1) Biomarker Activity (AID 2282999). As to conditions: BioMAP 3C HUVEC, VCAM1 ELISA, cytokine-stimulated; actives raise or lower the signal. Put shortly:
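HUVEC primary cells, 24 h compound exposure; VCAM-1 by ELISA; gain/loss of signal fitted bidirectionally vs DMSO baseline.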

Test [9] addresses human Peroxisome Proliferator-activated Receptor delta (PPARd), PPARD (gene 5467) (UniProt Q03181). Kind of test: ATG_PPARd_TRANS: Attagene TRANS-FACTORIAL HepG2 Assay for human Peroxisome Proliferator-activated Receptor delta (PPARd) (AID 2283002; active means hit-call score of the fitted dose curve at least 0.9, where 1 is the maximum). An outline of the steps: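 Read-out: reporter mRNA induction, quantified by fluorescent RT-PCR products resolved by capillary electrophoresis. Human HepG2 liver cells carried transiently transfected Gal4-UAS reporter constructs with chimeric NR-Gal4 fusions. Cells were dosed for 24 h; DMSO served as baseline.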

Read-out in test [10]: Intercellular Adhesion Molecule 1 (ICAM1), ICAM1 (gene 3383)
Kind of test: BSK_3C_ICAM1: BioMAP Diversity Plus: 3C Assay for Intercellular Adhesion Molecule 1 (ICAM1) Biomarker Activity (AID 2283003). As to conditions: primary human endothelial cells (HUVEC); actives raise or lower the signal. Put shortly: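 Chemicals are dosed onto primary human umbilical vein endothelium (3C system). After 24 h, ICAM-1 is measured by ELISA, and responses are fitted bidirectionally relative to DMSO.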

The nature of test [11]: BSK_3C_Proliferation: Cell Proliferation Assessment in the BioMAP Diversity Plus: 3C Assay (AID 2283006).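 On AC50: potency may reflect either rise or fall in cell number versus DMSO.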 As to conditions: primary human endothelial cells (HUVEC). Put shortly:
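Cells (human umbilical vein endothelial, sub-confluent) receive test chemical; after 48 h they are fixed in 10% trichloroacetic acid, stained with 0.1% SRB and read at 560 nm. Activity is referenced to DMSO, fitting increases and decreases.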

Test [12] deals with Peroxisome proliferator-activated receptor gamma (Homo sapiens) (UniProt P37231). Kind of test: ATG_PPARg_TRANS: Attagene TRANS-FACTORIAL HepG2 Assay for human Peroxisome Proliferator-activated Receptor-gamma (PPARg) (AID 2283007; active means hit-call score of the fitted dose curve at least 0.9, where 1 is the maximum). Put shortly:
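A TRANS-format multiplexed reporter assay measures activity of an exogenous chimeric NR-Gal4 protein in HepG2 cells. After 24 h of chemical exposure, reporter transcripts are amplified, fluorescently labelled and sized by capillary electrophoresis, with gain of signal scored against DMSO.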

For test [13], the target named is Nuclear receptor subfamily 1 group I member 2 (Homo sapiens) (UniProt O75469). Kind of test: ATG_PXR_TRANS: Attagene TRANS-FACTORIAL HepG2 Assay for human Pregnane X Receptor (PXR) (AID 2283008; active means hit-call score of the fitted dose curve at least 0.9, where 1 is the maximum). Put shortly:
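Transient HepG2 transfectants carrying multiplexed reporter transcription units; PXR activity read through a Gal4 chimera. 24 h exposure. RT-PCR/CE fluorescence; upward curve fit referenced to DMSO.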

In test [14] the target is human Retinoic Acid Receptor gamma (RARg), RARG (gene 5916) (UniProt P13631). Kind of test: ATG_RARg_TRANS: Attagene TRANS-FACTORIAL HepG2 Assay for human Retinoic Acid Receptor gamma (RARg) (AID 2283009; active means hit-call score of the fitted dose curve at least 0.9, where 1 is the maximum). Put shortly: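 TRANS format measured activity of exogenous NR-GAL4 fusion (RARg) in transfected HepG2 liver cells after 24 h dosing. Induced reporter RNA was detected by RT-PCR/capillary electrophoresis fluorescence, analysed in the positive direction against DMSO.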
human Retinoic Acid Receptor gamma (RARg), RARG (gene 5916), sequence (P13631 whole entry, looked up, the tested form may be a part): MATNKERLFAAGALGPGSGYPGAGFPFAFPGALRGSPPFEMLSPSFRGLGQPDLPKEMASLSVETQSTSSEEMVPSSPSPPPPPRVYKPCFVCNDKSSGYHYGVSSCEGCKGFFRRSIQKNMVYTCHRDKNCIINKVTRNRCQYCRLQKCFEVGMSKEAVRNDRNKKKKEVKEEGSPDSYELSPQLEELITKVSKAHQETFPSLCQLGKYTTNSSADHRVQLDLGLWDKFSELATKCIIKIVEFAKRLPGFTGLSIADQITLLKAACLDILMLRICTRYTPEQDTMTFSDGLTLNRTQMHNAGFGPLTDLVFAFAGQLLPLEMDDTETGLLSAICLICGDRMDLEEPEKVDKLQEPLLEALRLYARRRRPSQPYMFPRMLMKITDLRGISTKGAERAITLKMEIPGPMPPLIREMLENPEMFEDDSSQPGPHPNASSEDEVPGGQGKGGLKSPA

The nature of test [15]: BSK_4H_Eotaxin3: BioMAP Diversity Plus: 4H Assay for Eotaxin 3 Biomarker Activity (AID 2283000).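 On outcome: CCL26 protein level quantified by ELISA in parallel with SRB cytotoxicity check.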 As to conditions: primary human endothelial cells (HUVEC); actives raise or lower the signal. An outline of the steps:
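Endothelial primary cells (human umbilical vein) exposed to compound for 24 h. ELISA detection of Eotaxin-3.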

Test [16] addresses human Retinoic Acid Receptor beta (RARb), RARB (gene 5915) (UniProt P10826). Kind of test: ATG_RARb_TRANS: Attagene TRANS-FACTORIAL HepG2 Assay for human Retinoic Acid Receptor beta (AID 2283004; active means hit-call score of the fitted dose curve at least 0.9, where 1 is the maximum). Put shortly:
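HepG2, transient MRTU transfection, NR–Gal4 chimera, 24 h treatment; RT-PCR plus CE fluorescence detection of reporter mRNA; gain of signal vs DMSO.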

The target in test [17] is Retinoic acid receptor alpha (Homo sapiens) (UniProt P10276). Kind of test: ATG_RARa_TRANS: Attagene TRANS-FACTORIAL HepG2 Assay for human Retinoic Acid Receptor alpha (RARa) (AID 2283005; active means hit-call score of the fitted dose curve at least 0.9, where 1 is the maximum). An outline of the steps:
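HepG2 transiently transfected with multiplex GAL4-UAS reporter units including a human RARa–GAL4 chimera; 24 h compound exposure. Reporter mRNA quantified by RT-PCR, 6-FAM labeling and capillary electrophoresis; gain of signal versus DMSO.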

The target in test [18] is human RAR-related Orphan Receptor beta (RORb), RORB (gene 6096) (UniProt Q92753). Kind of test: ATG_RORb_TRANS: Attagene TRANS-FACTORIAL HepG2 Assay for human RAR-related Orphan Receptor beta (RORb) (AID 2283010; active means hit-call score of the fitted dose curve at least 0.9, where 1 is the maximum). An outline of the steps: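 Transfect HepG2 with multiple GAL4-UAS reporter transcription units; dose chemicals for 24 h; isolate RNA, reverse-transcribe and PCR-amplify reporter sequences; label, digest and resolve fragments by capillary electrophoresis; fit increases relative to DMSO.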
human RAR-related Orphan Receptor beta (RORb), RORB (gene 6096), sequence (Q92753 whole entry, looked up, the tested form may be a part): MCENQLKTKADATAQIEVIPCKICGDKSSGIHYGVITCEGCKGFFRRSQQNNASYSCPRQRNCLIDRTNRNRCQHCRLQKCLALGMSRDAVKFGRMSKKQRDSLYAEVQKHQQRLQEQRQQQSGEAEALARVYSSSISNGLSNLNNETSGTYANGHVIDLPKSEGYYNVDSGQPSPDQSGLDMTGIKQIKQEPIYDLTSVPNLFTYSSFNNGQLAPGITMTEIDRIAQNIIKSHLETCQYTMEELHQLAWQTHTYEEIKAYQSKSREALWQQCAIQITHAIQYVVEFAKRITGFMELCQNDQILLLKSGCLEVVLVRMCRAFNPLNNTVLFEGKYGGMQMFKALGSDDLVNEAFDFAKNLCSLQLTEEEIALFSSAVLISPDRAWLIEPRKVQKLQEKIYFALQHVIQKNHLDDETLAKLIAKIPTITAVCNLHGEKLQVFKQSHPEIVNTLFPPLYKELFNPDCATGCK

For test [19], the target named is human RAR-related Orphan Receptor gamma (RORg), RORC (gene 6097) (UniProt P51449). Kind of test: ATG_RORg_TRANS: Attagene TRANS-FACTORIAL HepG2 Assay for human RAR-related Orphan Receptor gamma (RORg) (AID 2283011; active means hit-call score of the fitted dose curve at least 0.9, where 1 is the maximum). An outline of the steps: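 Activity is scored as increase in GAL4-UAS reporter mRNA over DMSO, detected by fluorescent RT-PCR and capillary electrophoresis in HepG2 cells transiently expressing a RORg-Gal4 chimera, 24 h after dosing.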
human RAR-related Orphan Receptor gamma (RORg), RORC (gene 6097), sequence (P51449 whole entry, looked up, the tested form may be a part): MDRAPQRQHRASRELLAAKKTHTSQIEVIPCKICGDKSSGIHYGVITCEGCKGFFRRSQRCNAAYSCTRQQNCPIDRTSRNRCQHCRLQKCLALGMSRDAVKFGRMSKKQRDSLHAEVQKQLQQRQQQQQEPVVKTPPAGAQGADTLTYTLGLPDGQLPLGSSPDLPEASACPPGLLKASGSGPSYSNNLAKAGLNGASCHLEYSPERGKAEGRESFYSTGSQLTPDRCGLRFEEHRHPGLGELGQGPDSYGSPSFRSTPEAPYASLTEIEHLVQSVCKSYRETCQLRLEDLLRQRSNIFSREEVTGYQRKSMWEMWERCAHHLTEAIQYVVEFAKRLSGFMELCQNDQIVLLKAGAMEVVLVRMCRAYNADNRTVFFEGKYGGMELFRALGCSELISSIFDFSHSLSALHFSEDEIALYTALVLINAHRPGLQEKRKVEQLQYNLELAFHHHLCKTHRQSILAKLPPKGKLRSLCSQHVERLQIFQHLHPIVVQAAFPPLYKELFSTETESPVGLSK

Test [20] concerns the target human Peroxisome Proliferator-activated Receptor alpha (PPARa), PPARA (gene 5465) (UniProt Q07869). Kind of test: ATG_PPARa_TRANS: Attagene TRANS-FACTORIAL HepG2 Assay for human Peroxisome Proliferator-activated Receptor alpha (PPARa) (AID 2283001; active means hit-call score of the fitted dose curve at least 0.9, where 1 is the maximum). An outline of the steps:
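HepG2, transient MRTU transfection, 24 h treatment. RT-PCR → FAM labelling → capillary electrophoresis. Fit vs DMSO, positive direction.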

Structures are written as SMILES. Records with an inconclusive call do not appear. Active and inactive are the calls of the source. How the source made its calls, unless noted: active means hit-call score of the fitted dose curve at least 0.9, where 1 is the maximum; inactive means score below 0.9.

Eight molecules from PubChem BioAssay (EPA / NIEHS) can be followed below.

Peroxisome proliferator-activated receptor gamma (Homo sapiens), sequence (P37231 whole entry, looked up, the tested form may be a part): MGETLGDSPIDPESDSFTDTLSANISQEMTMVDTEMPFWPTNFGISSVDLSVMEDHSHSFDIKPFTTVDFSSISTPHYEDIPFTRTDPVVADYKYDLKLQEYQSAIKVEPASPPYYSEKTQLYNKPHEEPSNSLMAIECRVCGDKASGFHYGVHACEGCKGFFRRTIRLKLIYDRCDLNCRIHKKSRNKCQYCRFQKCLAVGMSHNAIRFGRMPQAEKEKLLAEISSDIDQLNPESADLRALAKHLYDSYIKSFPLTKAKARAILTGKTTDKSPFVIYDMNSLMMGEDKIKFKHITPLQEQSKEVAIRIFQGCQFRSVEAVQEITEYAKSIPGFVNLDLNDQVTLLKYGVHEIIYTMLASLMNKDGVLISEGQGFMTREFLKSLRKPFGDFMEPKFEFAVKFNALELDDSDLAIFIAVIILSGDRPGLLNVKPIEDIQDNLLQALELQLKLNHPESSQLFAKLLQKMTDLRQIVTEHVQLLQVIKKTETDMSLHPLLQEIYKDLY
human Peroxisome Proliferator-activated Receptor delta (PPARd), PPARD (gene 5467), sequence (Q03181 whole entry, looked up, the tested form may be a part): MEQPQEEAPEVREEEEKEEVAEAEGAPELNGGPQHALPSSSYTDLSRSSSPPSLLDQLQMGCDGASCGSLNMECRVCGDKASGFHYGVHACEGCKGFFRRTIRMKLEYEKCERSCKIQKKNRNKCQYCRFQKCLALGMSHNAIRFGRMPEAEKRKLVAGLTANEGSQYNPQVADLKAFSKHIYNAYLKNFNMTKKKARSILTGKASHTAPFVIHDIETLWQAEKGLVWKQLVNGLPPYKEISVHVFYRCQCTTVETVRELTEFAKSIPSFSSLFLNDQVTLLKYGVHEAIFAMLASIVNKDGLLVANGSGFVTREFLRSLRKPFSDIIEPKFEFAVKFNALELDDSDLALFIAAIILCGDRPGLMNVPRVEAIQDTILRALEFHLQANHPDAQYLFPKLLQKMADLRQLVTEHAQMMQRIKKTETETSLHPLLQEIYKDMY
Nuclear receptor subfamily 1 group I member 2 (Homo sapiens), sequence (O75469 whole entry, looked up, the tested form may be a part): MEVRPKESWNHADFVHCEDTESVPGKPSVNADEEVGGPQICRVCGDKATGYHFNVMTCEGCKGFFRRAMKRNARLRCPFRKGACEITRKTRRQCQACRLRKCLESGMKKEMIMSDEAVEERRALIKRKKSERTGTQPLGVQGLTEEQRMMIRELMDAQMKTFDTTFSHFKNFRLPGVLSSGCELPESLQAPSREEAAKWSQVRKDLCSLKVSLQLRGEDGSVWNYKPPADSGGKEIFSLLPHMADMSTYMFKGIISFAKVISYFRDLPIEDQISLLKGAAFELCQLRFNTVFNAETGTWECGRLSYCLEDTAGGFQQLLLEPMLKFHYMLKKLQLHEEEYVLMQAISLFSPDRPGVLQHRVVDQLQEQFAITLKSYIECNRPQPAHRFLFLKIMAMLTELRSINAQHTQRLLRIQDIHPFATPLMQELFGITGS
human Retinoic Acid Receptor beta (RARb), RARB (gene 5915), sequence (P10826 whole entry, looked up, the tested form may be a part): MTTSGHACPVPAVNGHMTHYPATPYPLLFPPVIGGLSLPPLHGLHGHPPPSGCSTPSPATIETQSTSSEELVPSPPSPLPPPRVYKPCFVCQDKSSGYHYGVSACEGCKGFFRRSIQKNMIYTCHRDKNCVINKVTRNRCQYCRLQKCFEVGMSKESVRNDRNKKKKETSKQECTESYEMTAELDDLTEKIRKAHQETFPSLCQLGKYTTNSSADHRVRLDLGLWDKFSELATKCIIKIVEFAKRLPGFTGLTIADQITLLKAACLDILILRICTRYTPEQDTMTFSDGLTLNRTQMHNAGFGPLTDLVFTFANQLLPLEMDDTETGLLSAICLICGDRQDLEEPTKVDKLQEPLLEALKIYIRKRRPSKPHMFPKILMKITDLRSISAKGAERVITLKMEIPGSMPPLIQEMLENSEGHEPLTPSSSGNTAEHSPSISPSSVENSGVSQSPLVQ
Retinoic acid receptor alpha (Homo sapiens), sequence (P10276 whole entry, looked up, the tested form may be a part): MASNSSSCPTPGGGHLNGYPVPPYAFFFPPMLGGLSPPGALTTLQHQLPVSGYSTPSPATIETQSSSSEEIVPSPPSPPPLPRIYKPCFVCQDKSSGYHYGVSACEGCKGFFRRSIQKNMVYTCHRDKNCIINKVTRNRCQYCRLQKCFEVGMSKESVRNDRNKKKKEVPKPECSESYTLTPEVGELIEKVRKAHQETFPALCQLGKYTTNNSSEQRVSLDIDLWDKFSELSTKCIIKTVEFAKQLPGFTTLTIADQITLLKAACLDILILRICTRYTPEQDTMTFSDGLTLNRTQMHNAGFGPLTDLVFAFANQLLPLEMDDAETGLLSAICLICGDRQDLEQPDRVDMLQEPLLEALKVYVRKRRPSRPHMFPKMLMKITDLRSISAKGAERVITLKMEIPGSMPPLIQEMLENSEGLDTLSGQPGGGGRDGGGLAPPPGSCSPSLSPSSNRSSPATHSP

Regarding `COc1ccc(-n2nc(C(F)F)cc2-c2ccc(S(C)=O)cc2)cc1` (stereo not drawn), the call in test [1], in test [2], in test [3], in test [4], in test [5] and in test [6] was inactive. The result in [7], in test [8], in test [9], in test [10], in test [11] and in [12] was inactive. Also, the molecule was called inactive in test [13] and in [14].

As to `Nc1cccc(N)c1`, the molecule was called inactive in test [1], in test [2], in test [3], in test [4], in test [5] and in [6]. The result in test [7], in test [8], in test [15], in [16], in test [17] and in test [11] was inactive. For the same molecule, the result in [13], in test [14], in [18] and in [19] was inactive.

Turning to `CCCN(C1CCN(C(=O)C2CCNCC2)CC1)[C@@H]1CCc2ccc(OC)cc2C1`, the AC50 was 175 µM (active) in test [1]; 186 µM (active) in test [2]; 26.2 µM (active) in [3]; 178 µM (active) in [4]; 155 µM (active) in [5]. In addition, the outcome in test [6], in [7], in test [8], in test [15], in test [9] and in [10] was inactive. Besides, the outcome in [11], in [13] and in [14] was inactive.

With `O=C(O)c1cc(N=Nc2ccc(S(=O)(=O)Nc3ccccn3)cc2)ccc1O`, the result in test [1], in test [2], in [3], in [4], in [5] and in [6] was inactive. In addition, the outcome in [7], in test [8], in [9], in test [10], in test [11] and in test [18] was inactive.

Turning to `O=C(O)c1cccc(N(Cc2cccnc2)c2ccc(OC(F)F)c(OC(F)F)c2)c1`, the molecule was classed as inactive in [1], in test [3], in [4], in test [7], in [8] and in test [20]. Moreover, the molecule was classed as inactive in test [9], in test [10], in test [16], in test [11] and in test [14]. Also, the half-maximal activity concentration (AC50) in test [2] is 27.7 µM (active); in [5] it was 35.7 µM (active); in test [6], 14.7 µM (active); in [12], 6.66 µM (active); in test [13], 11.1 µM (active).

On to `O=c1n(CC2CO2)c(=O)n(CC2CO2)c(=O)n1CC1CO1` (stereo not drawn), for which the AC50 in test [1] is 58.4 µM (active); in test [2], 31.7 µM (active); in [3], 7.56 µM (active); in test [4] it was 48.5 µM (active); in [5] it was 24.7 µM (active); in [6], 11.3 µM (active). Further, the figures for the concentration at half-maximal activity (AC50) in test [7], in [8] and in [11] were 20 µM (active), 26.3 µM (active) and 1.46 µM (active), respectively. For the same molecule, the molecule was called inactive in test [9], in test [10], in [12] and in test [18].

Take `CCOCCO`: the outcome in test [1], in [2], in test [3], in [4], in test [5] and in test [6] was inactive. Further, the result in [7], in [8], in test [15], in [10], in test [16] and in test [11] was inactive.

As for `CCOC(=O)COc1ccc2c(c1)CC(NCC(O)c1cccc(Cl)c1)CC2` (stereo not drawn), the result in [1], in test [2], in [3], in test [4], in test [9] and in test [16] was inactive. The molecule was classed as inactive in [13], in test [14], in test [18] and in test [19]. For the same molecule, the concentration at half-maximal activity (AC50) in test [5] was 49.8 µM (active); in test [6], 33 µM (active); in [7] it was 28.5 µM (active); in [8], 27.5 µM (active); in test [15] it was 34.3 µM (active); in test [11] it was 15.3 µM (active).
